Compound activity deposited in PubChem BioAssay by several laboratories.
Only some compounds are listed: those with a hit (about 4.5% of all), similar ones and a draw of the others.
TIM10 inh = growth inhibitors of isogenic TIM10 control yeast, primary screen, counter-screen for tim10-1 yeast inhibitor project, luminescence, uHTS; inhibition, % at 10 µM; S. cerevisiae TIM10 strain growth, BacTiter-Glo luminescence, 24 h; 1.4% of 330,000 active;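 active = inhibition of 40% or more at the single tested concentration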;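 note: wild-type TIM10 isogenic control strain grown at permissive 25 °C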
NALP3 yeast inh = NALP3 inflammasome inhibitors in reconstituted yeast, primary screen, luminescence, uHTS. 0.39% of 330,000 active. AID 2825, 2010. Yeast reconstituted NLRP3/ASC/caspase-1, beta-gal luminescence, 24 h. inhibition, % at 10 µM;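 active = inhibition of 50% or more; inactive = inhibition below 50%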;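 note: plate controls were induced DMSO wells for no effect and uninduced yeast grown without galactose for full effect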
PfHsp90 set2 = growth inhibition of PfHsp90-expressing yeast, primary screen, antimalarial PfHsp90 inhibitor project, S. cerevisiae, BacTiter-Glo luminescence, single point, set 2; 0.32% of 310,000 active; inhibition, % at 9.4 µM; BacTiter-Glo ATP, 48 h; yeast lacking PDR1 and PDR3 efflux regulators;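 active = every replicate shows inhibition above about 80%, whatever the replicate mean, limit read from the data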;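 note: 0% = DMSO neutral controls and 100% = 20 µM radicicol positive controls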
tim23-1 inh = growth inhibitors of tim23-1 mutant yeast, primary screen, luminescence, uHTS. S. cerevisiae tim23-1 growth, BacTiter-Glo luminescence, 24 h. inhibition, % at 20 µM. 1.3% of 330,000 active;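 active = growth inhibition of the mutant yeast at or above 50%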;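 note: temperature-sensitive mutant grown at 25 °C; plate controls were DMSO-treated mutant yeast for no effect and medium wells lacking yeast for full effect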
tim10-1 inh = growth inhibitors of tim10-1 mutant yeast, primary screen, luminescence, uHTS. inhibition, % at 20 µM. S. cerevisiae tim10-1 ts strain growth, BacTiter-Glo, 24 h. 2.2% of 330,000 active;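 active = inhibition of at least 40%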;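 note: mutant grown at 25 °C; 0% = DMSO wells with yeast and 100% = wells holding no yeast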
SKKanGAS inh = S. pyogenes SKKanGAS growth inhibitors in kanamycin, primary screen, streptokinase expression inhibitor project, SKKanGAS strain, BacTiter-Glo luminescence | inhibition, % at 7.5 µM | 1.3% of 300,000 active | 6 h;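 active = mean replicate score, as percent of positive control median, at least 50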;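 note: strain carries kanamycin resistance gene driven by streptokinase promoter and grows in 40 µg/ml kanamycin; loss of luminescence reflects streptokinase promoter inhibition or plain growth inhibition; 0% = median of DMSO wells and 100% = positive control at its reference dose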
NALP3 confirm = NALP3 inhibitors retested in yeast, confirmation, luminescence, single concentration; shares compounds with NALP3 yeast inh; yeast expressing human NALP3; inhibition, % at 10 µM; 81% of 1,300 active; in the data active = inhibition above about 48%
Casp1-ASC yeast = CASP1-PYCARD signaling inhibition in yeast, confirmatory test, counterassay for NLRP3 inhibitor program, one-dose. shares compounds with NALP3 yeast inh. yeast expressing Caspase-1-ASC, luminescence counter screen. inhibition, % at 10 µM. 66% of 1,000 active
NALP3 retest = NALP3 inhibitors in yeast, repeat test, confirmation, luminescence, single concentration, retest; shares compounds with NALP3 yeast inh; yeast expressing human NALP3, luminescence read-out; inhibition, % at 10 µM; 53% of 1,000 active
* marks the source's active call; other numbers are inactive results. Cut-off read from the data, not from the text of the source, unless noted: active = inhibition above about 50%; inactive = the rest.

Results for O=C(CN1CCCC1c1cccs1)Nc1cccc(S(=O)(=O)N2CCCC2)c1 (stereo not given) ?
TIM10 inh: -38; NALP3 yeast inh: 0; PfHsp90 set2: 2; tim23-1 inh: 27; tim10-1 inh: -5

Results for COc1ccc(N2CCN(C(=O)c3ccc(C)cc3)CC2)c([N+](=O)[O-])c1 ?
TIM10 inh: 14; NALP3 yeast inh: 5; PfHsp90 set2: -10; tim23-1 inh: 29; tim10-1 inh: 6; SKKanGAS inh: -1

Results for Cc1cc(C(=O)CCC(=O)N2CCN(S(=O)(=O)c3ccccc3)CC2)c(C)s1 ?
TIM10 inh: 12; NALP3 yeast inh: 31; tim23-1 inh: 19; tim10-1 inh: 27; SKKanGAS inh: -2

How did c1cc(-c2cc3cc4c(cc3cn2)OCO4)cs1 do in these assays?
TIM10 inh: -4; NALP3 yeast inh: 57*; PfHsp90 set2: 29; tim23-1 inh: 36; tim10-1 inh: -33; NALP3 confirm: 51*; Casp1-ASC yeast: 48; NALP3 retest: 46

What do the screens show for `COc1ccc(-c2nc3ccccc3s2)cc1NC(C)=O`?
TIM10 inh: 16; NALP3 yeast inh: 51*; PfHsp90 set2: 11; tim23-1 inh: 13; tim10-1 inh: -2; SKKanGAS inh: 6; NALP3 confirm: 44; Casp1-ASC yeast: 25; NALP3 retest: 33

Results for Cc1ccc(-c2c[nH]c(=S)n2-c2ccccc2)cc1 ?
TIM10 inh: 26; NALP3 yeast inh: 61*; PfHsp90 set2: 16; tim23-1 inh: 4; tim10-1 inh: 19; SKKanGAS inh: 9; NALP3 confirm: 36; Casp1-ASC yeast: 39; NALP3 retest: 29

How did Cc1ccc2[nH]c(-c3cccc(F)c3)cc(=O)c2c1 do in these assays?
TIM10 inh: -4; NALP3 yeast inh: 5; PfHsp90 set2: -1; tim23-1 inh: -7; tim10-1 inh: -23; SKKanGAS inh: 6

What do the screens show for `O=C1c2ccccc2CC1Sc1nnc(-c2ccncc2)o1` (stereo not given)?
TIM10 inh: -10; NALP3 yeast inh: 1; tim23-1 inh: 16; tim10-1 inh: 18; SKKanGAS inh: -1

Results for Cc1cc(Br)ccc1NC(=O)C1CCN(C(=O)c2ccco2)CC1 ?
TIM10 inh: 6; NALP3 yeast inh: 11; PfHsp90 set2: -2; tim23-1 inh: -5; tim10-1 inh: -17; SKKanGAS inh: -9

What do the screens show for `O=C(Cc1ccc(Cl)cc1)N1CCc2ccccc2C1`?
TIM10 inh: 5; NALP3 yeast inh: 53*; PfHsp90 set2: 11; tim23-1 inh: 13; tim10-1 inh: 12; SKKanGAS inh: 0; NALP3 confirm: 32

What do the screens show for `CCOc1ccc(-n2c(-c3ccccc3)c[nH]c2=S)cc1`?
TIM10 inh: 17; NALP3 yeast inh: 59*; PfHsp90 set2: -26; tim23-1 inh: -1; tim10-1 inh: 7; SKKanGAS inh: -1; NALP3 confirm: 58*; Casp1-ASC yeast: 22; NALP3 retest: 25

How did Cc1ccc2nc(-c3ccc(O)cc3)oc2c1 do in these assays?
TIM10 inh: 24; NALP3 yeast inh: 6; PfHsp90 set2: 11; tim23-1 inh: 39; tim10-1 inh: 23; SKKanGAS inh: 3

What do the screens show for `Cc1sc2nc(C(C)C)nc(SCC(=O)N3c4ccccc4CC3C)c2c1C` (stereo not given)?
TIM10 inh: 26; NALP3 yeast inh: -3; PfHsp90 set2: 11; tim23-1 inh: 26; tim10-1 inh: 22; SKKanGAS inh: 33

Results for O=C(CCc1ccccc1)NNC(=O)COc1ccccc1Cl ?
TIM10 inh: 13; NALP3 yeast inh: 15; PfHsp90 set2: 13; tim23-1 inh: 15; tim10-1 inh: -4; SKKanGAS inh: -2

Results for Cc1ccc(C(=O)NCCOC23CC4CC(CC(C4)C2)C3)cc1 ?
TIM10 inh: 33; NALP3 yeast inh: 15; PfHsp90 set2: -2; tim23-1 inh: 45; tim10-1 inh: 33; SKKanGAS inh: -7

Results for Cc1ccc(C(=O)c2coc3ccc(O)cc23)cc1 ?
TIM10 inh: -17; NALP3 yeast inh: 65*; PfHsp90 set2: -24; tim23-1 inh: 28; tim10-1 inh: -11; SKKanGAS inh: 0; NALP3 confirm: 66*; Casp1-ASC yeast: 50; NALP3 retest: 47

How did COc1ccc2occ(C(=O)c3ccc(N)cc3)c2c1 do in these assays?
TIM10 inh: 19; NALP3 yeast inh: 57*; PfHsp90 set2: 4; tim23-1 inh: 47; tim10-1 inh: 26; SKKanGAS inh: -1; NALP3 confirm: 69*; Casp1-ASC yeast: 49; NALP3 retest: 45

Results for CCCCCC(=O)N1CCN(CCN=CC2=C(O)CC(c3ccc(OC)cc3)CC2=O)CC1 (stereo not given) ?
TIM10 inh: 8; NALP3 yeast inh: 55*; PfHsp90 set2: -2; tim23-1 inh: 12; tim10-1 inh: 0; SKKanGAS inh: -1; NALP3 confirm: 72*; Casp1-ASC yeast: 46; NALP3 retest: 48

What do the screens show for `O=C(O)C(c1ccccc1)C1CCCCC1O` (stereo not given)?
PfHsp90 set2: 11

Results for O=C(/C=C/c1cccs1)c1ccc(Br)cc1 ?
TIM10 inh: 17; NALP3 yeast inh: 18; PfHsp90 set2: 1; tim23-1 inh: 13; tim10-1 inh: 6; SKKanGAS inh: -7

How did CCOC(=O)c1c(NC(=O)CC)sc(C(=O)N2CCCCC2)c1C do in these assays?
TIM10 inh: -4; NALP3 yeast inh: 26; PfHsp90 set2: 4; tim23-1 inh: 0; tim10-1 inh: -3; SKKanGAS inh: -12
